{
  "source": "PubChem BioAssay AID504847",
  "about": "(National Center for Advancing Translational Sciences (NCATS), 2011)",
  "note": "The campaign covered roughly 400,000 compounds. About 3,700 (0.93%) were called active. About 3% were inconclusive and are not listed. The full list was thinned out, with actives kept by preference. Unmarked numbers belong to inactive results. The call rests on the fitted dose curve; in most records, active means well fitted inhibition curve with a large enough effect; inconclusive means small, poorly fitted or top-dose-only effect, or another doubt; inactive means no such curve, though single readings can be large or run the other way. On the % scale 0 is the no-effect control and ±100 the full control effect; potency means the concentration at half of the fitted maximal effect.",
  "data": [
    {"molecular_target": "Vitamin D3 receptor (Homo sapiens) (UniProt P11473)", "sequence (P11473 whole entry, looked up)": "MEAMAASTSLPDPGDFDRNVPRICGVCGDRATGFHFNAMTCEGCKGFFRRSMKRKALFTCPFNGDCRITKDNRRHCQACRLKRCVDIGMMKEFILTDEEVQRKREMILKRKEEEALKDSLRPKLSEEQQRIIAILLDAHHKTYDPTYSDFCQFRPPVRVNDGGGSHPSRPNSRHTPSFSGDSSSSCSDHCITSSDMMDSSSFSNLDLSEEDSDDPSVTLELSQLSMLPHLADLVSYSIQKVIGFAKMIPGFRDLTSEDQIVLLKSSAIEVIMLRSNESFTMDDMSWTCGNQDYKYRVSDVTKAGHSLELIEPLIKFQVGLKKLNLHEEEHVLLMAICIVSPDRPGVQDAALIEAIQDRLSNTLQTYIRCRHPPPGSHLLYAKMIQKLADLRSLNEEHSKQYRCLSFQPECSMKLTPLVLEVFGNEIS", "assay": "Inhibitors of the vitamin D receptor (VDR): qHTS", "details": "VDR-SRC2-3 peptide fluorescence polarization, 2 h; max response, negative = inhibition: hits give low values", "summary_of_the_method": "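Reagent solutions, kept cold and dark, are dispensed first; compounds are then pinned in at 23 nl, plates briefly spun, and incubated 2 h at ambient temperature. Inhibition of VDR–SRC2-3 peptide binding is read by fluorescence polarization.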", "units": {"max response, negative = inhibition": "%"}, "values": [
      {"smiles": "CCOc1cccc2cc(-c3cn4c(n3)sc3cc(C)ccc34)c(=O)oc12", "max response, negative = inhibition": 10.9},
      {"smiles": "CCCCCn1c(CCCNC(=O)c2ccccc2OC)nc2ccccc21", "max response, negative = inhibition": 10.5},
      {"smiles": "O=C(/C=C/c1ccccc1)c1ccccc1O", "Potency": "17.8 µM (active)"},
      {"smiles": "CCOc1cc(C(=S)N2CCOCC2)ccc1OS(=O)(=O)c1ccc(Br)cc1", "max response, negative = inhibition": -11.5},
      {"smiles": "O=C(c1csnn1)N1CCC[C@@]2(CCN(c3cccc(-c4ccccc4)c3)C2)C1", "Potency": "44.7 µM (active)"},
      {"smiles": "Cc1ccc2ccc3c(c2n1)NS(=O)(=O)c1ccccc1-3", "max response, negative = inhibition": -4.3},
      {"smiles": "CCOc1cccc(C(=O)Nc2nnc(S(=O)(=O)N(C)c3ccc(C)cc3)s2)c1", "max response, negative = inhibition": -4.91},
      {"smiles": "OCCN1CCN(CC/C=C2\\c3ccccc3Sc3ccc(C(F)(F)F)cc32)CC1", "max response, negative = inhibition": -15.9},
      {"smiles": "C=CCOc1ccc(/C=C2/C(=O)ON=C2C)cc1OCC", "Potency": "79.4 µM (active)"},
      {"smiles": "COc1ccc(OCc2n[nH]c(=S)n2N)cc1", "Potency": "35.5 µM (active)"},
      {"smiles": "Fc1ccc(Nc2nnns2)cc1", "Potency": "79.4 µM (active)"},
      {"smiles": "COc1ccc(CNC(=O)C2=Cc3cccc(OC)c3OC2)cc1OC", "max response, negative = inhibition": -2.19},
      {"smiles": "O=[N+]([O-])c1ccc(S(=O)(=O)N2CCN(c3nc(-c4ccccc4)nc4ccccc34)CC2)cc1", "max response, negative = inhibition": -8.98},
      {"smiles": "CN(c1ccccc1)S(=O)(=O)c1cc(C(=O)Nc2nc3ccccc3[nH]2)ccc1Cl", "max response, negative = inhibition": 22.7},
      {"smiles": "O=S(=O)(O)c1cc2onnc2c2ccccc12", "Potency": "17.8 µM (active)"},
      {"smiles": "O=C(O)CCn1cc(/C=C/C(=O)c2ccc(Cl)cc2)c(-c2cccc(Br)c2)n1", "Potency": "15.8 µM (active)"},
      {"smiles": "CCc1cc2c(cc3c(=O)n(CC(=O)NCc4cccc(Cl)c4)nc(CC)n32)s1", "max response, negative = inhibition": -17.2},
      {"smiles": "COc1ccc2c(c1)C=C(C(=O)NCc1cc(Br)ccc1OC)CO2", "max response, negative = inhibition": 8.92},
      {"smiles": "CSc1nnc(NC(=O)c2nc(S(=O)(=O)Cc3ccc(C)cc3)ncc2Cl)s1", "Potency": "11.2 µM (active)"},
      {"smiles": "Cc1ccc(NC(=O)CSc2nc3c([nH]c4ccccc43)c(=O)n2-c2ccccc2)c(C)c1", "max response, negative = inhibition": 3.26},
      {"smiles": "COc1ccccc1CNC(=O)CCCCn1c(=O)c2ccccc2n(CC(=O)Nc2cc(Cl)ccc2C)c1=O", "max response, negative = inhibition": -8.69},
      {"smiles": "Cc1ccccc1-c1nc(CS(=O)(=O)CC(=O)Nc2cc(Cl)cc(Cl)c2)c(C)o1", "max response, negative = inhibition": 13},
      {"smiles": "Cc1ccc(C(=O)Nc2nc(-c3ccccc3)ns2)cc1", "max response, negative = inhibition": 2.63},
      {"smiles": "COc1ccc(N=C2C=CC(=O)O2)cc1", "Potency": "79.4 µM (active)"},
      {"smiles": "CN(C)S(=O)(=O)N1CCC(Oc2cccc(C(=O)NCCCC3CCCC3)c2)CC1", "Potency": "28.2 µM (active)"},
      {"smiles": "O=C(/C=C/NNC(=O)c1cccc(Br)c1)c1ccccc1", "max response, negative = inhibition": 0},
      {"smiles": "CCOc1ccc(NC(=O)CSc2c3c(nc4ccccc24)CCCC3)cc1", "max response, negative = inhibition": 0.351},
      {"smiles": "CCN(CC)CCNc1ncnc2c1cnn2-c1cc(Cl)ccc1C", "max response, negative = inhibition": 11.7},
      {"smiles": "CCOc1ccc(N(CC(=O)OC)S(=O)(=O)c2c(C)noc2C)cc1", "Potency": "89.1 µM (active)"},
      {"smiles": "Cc1oc(-c2ccccc2)nc1Cn1c(SCc2cccc(C(F)(F)F)c2)nc2cccnc21", "max response, negative = inhibition": 2.78},
      {"smiles": "Cc1cccn2c(=O)c3cc(C(=O)NC4CCCCC4)sc3nc12", "max response, negative = inhibition": 8.23},
      {"smiles": "O=C(NC1CC(=O)N(c2ccc(Cl)cc2)C1)C1CCCC1", "note": "(configuration not stated)", "max response, negative = inhibition": -5.32},
      {"smiles": "CCOc1cc(C(=O)Nc2nnc3n2CCS3)cc(OCC)c1OCC", "max response, negative = inhibition": -8},
      {"smiles": "C/C(Nc1ccc2oc(=O)ccc2c1)=C1/C(=O)CC2[C@@H]1C2(C)C", "note": "(some centres not stated)", "max response, negative = inhibition": -29.7},
      {"smiles": "CCOC(=O)c1ccc(NC(=O)C2CC(=O)N(c3ccc4c(c3)OCCO4)C2)cc1", "note": "(configuration not stated)", "max response, negative = inhibition": -6.01},
      {"smiles": "C[C@]12CC[C@@H]3c4ccc(O)cc4C[C@@H](CCCCCCCCCS(=O)CCCC(F)(F)C(F)(F)F)C3[C@@H]1CC[C@@H]2O", "note": "(some centres not stated)", "max response, negative = inhibition": -2.01},
      {"smiles": "CC(C)(C)SCCNC(=O)c1cccc([N+](=O)[O-])c1", "max response, negative = inhibition": -16.4},
      {"smiles": "COc1cc(Cl)c(C)cc1NC(=O)CCc1nc2cccnc2n1Cc1cccs1", "max response, negative = inhibition": 3.57},
      {"smiles": "CC1CCc2noc(NC(=O)c3ccc([N+](=O)[O-])cc3)c2C1", "note": "(configuration not stated)", "max response, negative = inhibition": 20},
      {"smiles": "Cc1ccc(NC(=O)CN2CCC(C(N)=O)CC2)cc1[N+](=O)[O-]", "max response, negative = inhibition": -4.1},
      {"smiles": "CCn1c(SC)nc(O)c(C(c2ccc(OC)c(O)c2)c2c(O)nc(SC)n(CC)c2=O)c1=O", "Potency": "35.5 µM (active)"},
      {"smiles": "O=C(NCc1ccccc1)c1cc(-c2cccc(Cl)c2)on1", "max response, negative = inhibition": -16.6},
      {"smiles": "Cc1ccc(OC(=O)CCC(=O)Nc2ccc(Br)cc2)cc1", "max response, negative = inhibition": 4.03},
      {"smiles": "CC(C)[C@@H](NC(=O)OC(C)(C)C)C(=O)NCC1CCC(C(=O)N[C@@H](Cc2ccccc2)C(=O)O)CC1", "note": "(some centres not stated)", "max response, negative = inhibition": -5.18},
      {"smiles": "O=C1CC(c2ccccc2)CC2=C1C(c1ccco1)n1nc(C(F)(F)F)nc1N2", "note": "(configuration not stated)", "max response, negative = inhibition": -0.088},
      {"smiles": "COc1ccc(NC(=O)C2CCCN(S(=O)(=O)c3cccc4nonc34)C2)cc1Cl", "note": "(configuration not stated)", "max response, negative = inhibition": -11.1},
      {"smiles": "CCC(=O)N1CCc2cc(S(=O)(=O)NC(C(=O)NCCc3ccc(C)cc3)C(C)C)ccc21", "note": "(configuration not stated)", "max response, negative = inhibition": -2.72},
      {"smiles": "O=C(NCc1ccccc1)c1cccc(NC(=O)N2CCSc3ncccc32)c1", "max response, negative = inhibition": 4.27},
      {"smiles": "O=C(NCc1ccccc1)c1ccc2c(c1)nc1n2CCCCC1", "max response, negative = inhibition": 12.2},
      {"smiles": "CCS(=O)(=O)c1ncc(N(Cc2ccc(F)cc2)Cc2ccco2)c(C(=O)Nc2cc(C)ccc2C)n1", "max response, negative = inhibition": -5.22},
      {"smiles": "O=C(Nc1ccccc1-c1ccccc1)c1cccs1", "Potency": "70.8 µM (active)"},
      {"smiles": "COc1ccc(CNC(=O)C2CCN(C(=O)c3ccco3)CC2)cc1", "max response, negative = inhibition": 3.03},
      {"smiles": "Cc1cccc(C(CC(=O)NCC2(c3ccccc3)CCCC2)c2ccccc2)c1O", "note": "(configuration not stated)", "max response, negative = inhibition": -3.18},
      {"smiles": "CCc1nn(CC(=O)Nc2cccc(C)c2C)c(=O)c2cc3sccc3n12", "max response, negative = inhibition": -8.74},
      {"smiles": "Cc1ccc(OCC(=O)Nc2ccc(Cl)c(-c3nc4ccccc4[nH]3)c2)cc1C", "max response, negative = inhibition": 2.81},
      {"smiles": "CC1CCN(C(=S)c2ccc(-c3ccc(Cl)cc3Cl)o2)CC1", "Potency": "79.4 µM (active)"},
      {"smiles": "COC(=O)c1sc(N2CCN(Cc3ccccc3)CC2)nc1N", "max response, negative = inhibition": 1.38}
    ]}
  ]
}
